The campaign covered roughly 5,500 compounds. About 2,000 (36%) were called active. Another 18% or so got no clear call; they are omitted. No stated cut-off is given here; in the data, active means normalized growth mostly below about 0.91 (no sharp cut-off); inconclusive means no clear call, values can overlap the other calls; inactive means mostly above about 0.92. The list shows a part of the results.
Experiment: chemical genetic growth profiling, strain panel (AID 1159580);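 further: tested at 20 µM; growth read once vehicle control cultures reached saturation at 30 °C; 1 = growth at the plate median or of vehicle wells; lower values mean less growth of the strain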
Conditions: S. cerevisiae deletion strains, growth OD

Measured: normalized growth

Cc1noc(C)c1S(=O)(=O)Nc1csc(C(F)(F)F)c1-c1ccccc1
inactive: locus YAR019C, strain CDC15, hits give low values 0.976 | locus YBL105C, strain PKC1, hits give low values 0.982 | locus YBR135W, strain CKS1, hits give low values 0.983 | locus YBR136W, strain MEC1, hits give low values 0.978 | locus YBR160W, strain CDC28, hits give low values 0.982 | locus YDL017W, strain CDC7, hits give low values 0.979 | locus YDL028C, strain MPS1, hits give low values 0.973 | locus YDL101C, strain DUN1, hits give low values 0.97 | locus YDL108W, strain KIN28, hits give low values 0.985 | locus YDL132W, strain cdc53, hits give low values 0.977 | locus YDL214C, strain PRR2, hits give low values 0.997 | locus YDR052C, strain DBF4, hits give low values 0.979 | locus YDR054C, strain cdc34, hits give low values 0.973 | locus YDR226W, strain ADK1, hits give low values 0.979 | locus YDR477W, strain SNF1, hits give low values 1.04 | locus YER123W, strain YCK3, hits give low values 1.05 | locus YER133W, strain GLC7, hits give low values 1.02 | locus YFL009W, strain cdc4, hits give low values 0.969 | locus YFL029C, strain CAK1, hits give low values 0.979 | locus YFR003C, strain YPI1, hits give low values 0.983 | locus YFR019W, strain FAB1, hits give low values 1.01 | locus YFR028C, strain CDC14, hits give low values 0.97 | locus YGR040W, strain KSS1, hits give low values 1.04 | locus YGR052W, strain FMP48, hits give low values 1.12 | locus YGR092W, strain DBF2, hits give low values 1.02 | locus YHR030C, strain SLT2, hits give low values 1.09 | locus YHR079C, strain IRE1, hits give low values 1.06 | locus YHR082C, strain KSP1, hits give low values 1.08 | locus YHR205W, strain SCH9, hits give low values 1 | locus YIL147C, strain SLN1, hits give low values 0.975 | locus YJL095W, strain BCK1, hits give low values 1.07 | locus YJL128C, strain PBS2, hits give low values 0.957 | locus YJL157C, strain FAR1, hits give low values 1.01 | locus YJR016C, strain ILV3, hits give low values 0.982 | locus YJR066W, strain TOR1 (second series), hits give low values 1.04 | locus YJR066W, strain TOR1, hits give low values 1.07 | locus YKL048C, strain ELM1, hits give low values 0.973 | locus YKL067W, strain YNK1, hits give low values 1 | locus YKL101W, strain HSL1, hits give low values 0.978 | locus YKL193C, strain SDS22, hits give low values 0.976 | locus YKL203C, strain TOR2, hits give low values 1.08 | locus YLR113W, strain HOG1, hits give low values 1.04 | locus YLR133W, strain CKI1, hits give low values 1.01 | locus YLR403W, strain SFP1, hits give low values 1.05 | locus YML070W, strain DAK1, hits give low values 1.04 | locus YMR001C, strain CDC5, hits give low values 0.971 | locus YMR205C, strain PFK2 (second series), hits give low values 0.995 | locus YMR277W, strain FCP1, hits give low values 0.98 | locus YNL006W, strain LST8, hits give low values 0.98 | locus YNL020C, strain ARK1, hits give low values 0.993 | locus YNL161W, strain CBK1, hits give low values 0.972 | locus YNL183C, strain NPR1, hits give low values 1.06 | locus YNL207W, strain RIO2, hits give low values 0.978 | locus YNL222W, strain SSU72, hits give low values 0.98 | locus YNL307C, strain MCK1 (second series), hits give low values 1 | locus YOL078W, strain AVO1, hits give low values 0.978 | locus YOL136C, strain PFK27, hits give low values 1.02 | locus YOR061W, strain CKA2, hits give low values 0.985 | locus YOR119C, strain RIO1, hits give low values 1.02 | locus YOR231W, strain MKK1, hits give low values 1.05 | locus YOR329C, strain SCD5, hits give low values 0.975 | locus YPL031C, strain PHO85, hits give low values 1.03 | locus YPL153C, strain RAD53, hits give low values 1.04 | locus YPL204W, strain HRR25, hits give low values 1.04 | locus YPL209C, strain IPL1, hits give low values 0.975 | locus YPL256C, strain CLN2, hits give low values 1.01 | locus YPR025C, strain CCL1, hits give low values 0.98 | locus YPR106W, strain ISR1, hits give low values 0.981 | locus YPR111W, strain DBF20, hits give low values 0.97 | strain NNK1, hits give low values 0.964 | strain TSCII, hits give low values 0.983
